Laboratory results from the supplement of paper PMC12067093, “Discovery and optimisation of a covalent ligand for TRIM25 and its application to targeted protein ubiquitination” (Chemical Science, 2025).
The full data set covers some 21,000 targets. This sample favours those with the largest changes.

compound: Cc1cc(ccc1-c1ccccc1)C(=O)N1CCCN(CC1)C(=O)CCl [compound 10]; assay: probe-labelled cysteine peptide fold change vs DMSO (competition) (log2 fold change); higher = less target engagement (more negative = stronger competition); conditions: 10 µM; THP-1; incubation time: 4 h
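Also: competitive profiling in live THP-1 cells: cysteine peptides tagged with an iodoacetamide desthiobiotin (IA-DTB) probe, intensity after compound treatment relative to DMSO-treated cells.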

Chain of UniProt Q8IY92 (Q8IY92 whole entry, looked up): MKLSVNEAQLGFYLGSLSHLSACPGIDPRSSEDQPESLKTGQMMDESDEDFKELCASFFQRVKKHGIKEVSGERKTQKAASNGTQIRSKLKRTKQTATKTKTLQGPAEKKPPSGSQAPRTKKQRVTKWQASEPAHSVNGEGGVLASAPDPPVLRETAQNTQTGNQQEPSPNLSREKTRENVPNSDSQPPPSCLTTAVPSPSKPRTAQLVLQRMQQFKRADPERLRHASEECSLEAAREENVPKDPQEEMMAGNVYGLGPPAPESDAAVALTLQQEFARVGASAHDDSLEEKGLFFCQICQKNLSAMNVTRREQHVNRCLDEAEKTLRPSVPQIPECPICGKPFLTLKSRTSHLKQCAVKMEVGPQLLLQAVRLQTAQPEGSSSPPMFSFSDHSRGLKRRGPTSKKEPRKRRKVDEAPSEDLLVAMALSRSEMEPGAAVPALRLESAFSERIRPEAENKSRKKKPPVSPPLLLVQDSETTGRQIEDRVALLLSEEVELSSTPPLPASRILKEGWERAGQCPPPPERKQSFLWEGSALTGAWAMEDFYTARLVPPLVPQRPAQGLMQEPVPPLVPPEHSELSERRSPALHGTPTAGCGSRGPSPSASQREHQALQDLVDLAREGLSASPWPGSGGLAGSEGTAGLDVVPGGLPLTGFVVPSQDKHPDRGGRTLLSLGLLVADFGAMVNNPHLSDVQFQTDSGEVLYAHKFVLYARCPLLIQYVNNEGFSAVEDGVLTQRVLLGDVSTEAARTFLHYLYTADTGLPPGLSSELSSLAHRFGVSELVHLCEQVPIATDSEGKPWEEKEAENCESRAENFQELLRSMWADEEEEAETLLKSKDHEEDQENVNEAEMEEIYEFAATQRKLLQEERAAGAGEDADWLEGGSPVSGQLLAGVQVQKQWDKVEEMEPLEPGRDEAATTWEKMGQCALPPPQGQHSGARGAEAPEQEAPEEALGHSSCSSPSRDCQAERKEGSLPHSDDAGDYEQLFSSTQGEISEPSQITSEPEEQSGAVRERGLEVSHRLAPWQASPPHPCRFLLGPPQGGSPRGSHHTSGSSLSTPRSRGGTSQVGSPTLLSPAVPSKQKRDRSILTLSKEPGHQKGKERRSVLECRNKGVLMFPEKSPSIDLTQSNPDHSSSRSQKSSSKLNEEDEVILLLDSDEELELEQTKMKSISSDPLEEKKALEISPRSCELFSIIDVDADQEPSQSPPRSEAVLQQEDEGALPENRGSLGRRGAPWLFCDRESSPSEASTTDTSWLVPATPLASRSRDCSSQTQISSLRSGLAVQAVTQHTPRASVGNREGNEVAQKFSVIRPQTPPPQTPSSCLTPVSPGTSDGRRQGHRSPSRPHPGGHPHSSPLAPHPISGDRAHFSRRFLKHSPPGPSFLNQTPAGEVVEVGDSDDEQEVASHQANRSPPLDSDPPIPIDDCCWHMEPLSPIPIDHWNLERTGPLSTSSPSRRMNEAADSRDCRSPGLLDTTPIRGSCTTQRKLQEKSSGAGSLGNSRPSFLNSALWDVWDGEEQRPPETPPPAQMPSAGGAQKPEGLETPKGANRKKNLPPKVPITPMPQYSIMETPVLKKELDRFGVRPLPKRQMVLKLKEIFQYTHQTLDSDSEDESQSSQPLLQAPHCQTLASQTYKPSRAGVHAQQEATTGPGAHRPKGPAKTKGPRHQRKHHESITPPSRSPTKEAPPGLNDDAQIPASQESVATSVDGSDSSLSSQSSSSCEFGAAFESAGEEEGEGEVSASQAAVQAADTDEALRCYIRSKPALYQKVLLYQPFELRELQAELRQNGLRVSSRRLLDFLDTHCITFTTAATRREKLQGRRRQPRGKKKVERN
Chain of UniProt Q8ND24 (Q8ND24 whole entry, looked up): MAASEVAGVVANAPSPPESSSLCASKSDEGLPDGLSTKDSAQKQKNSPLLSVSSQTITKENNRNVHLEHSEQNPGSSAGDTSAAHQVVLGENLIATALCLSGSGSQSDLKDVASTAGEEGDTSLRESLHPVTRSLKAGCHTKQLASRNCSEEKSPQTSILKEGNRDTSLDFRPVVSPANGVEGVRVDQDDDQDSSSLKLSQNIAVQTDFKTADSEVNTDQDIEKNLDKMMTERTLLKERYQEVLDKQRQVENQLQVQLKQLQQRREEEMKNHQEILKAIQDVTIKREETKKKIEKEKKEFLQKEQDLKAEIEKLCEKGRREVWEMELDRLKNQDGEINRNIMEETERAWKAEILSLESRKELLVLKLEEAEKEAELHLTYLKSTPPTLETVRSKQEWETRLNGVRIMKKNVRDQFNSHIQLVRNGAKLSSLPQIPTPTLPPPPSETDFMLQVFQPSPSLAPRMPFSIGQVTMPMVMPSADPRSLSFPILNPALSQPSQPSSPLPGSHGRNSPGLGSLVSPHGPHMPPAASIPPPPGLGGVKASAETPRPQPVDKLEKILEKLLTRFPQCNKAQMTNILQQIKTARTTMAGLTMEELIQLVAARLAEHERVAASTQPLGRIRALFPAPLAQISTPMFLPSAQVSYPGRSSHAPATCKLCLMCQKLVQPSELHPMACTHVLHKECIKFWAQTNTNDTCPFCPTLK
Chain of UniProt Q9Y512 (Q9Y512 whole entry, looked up): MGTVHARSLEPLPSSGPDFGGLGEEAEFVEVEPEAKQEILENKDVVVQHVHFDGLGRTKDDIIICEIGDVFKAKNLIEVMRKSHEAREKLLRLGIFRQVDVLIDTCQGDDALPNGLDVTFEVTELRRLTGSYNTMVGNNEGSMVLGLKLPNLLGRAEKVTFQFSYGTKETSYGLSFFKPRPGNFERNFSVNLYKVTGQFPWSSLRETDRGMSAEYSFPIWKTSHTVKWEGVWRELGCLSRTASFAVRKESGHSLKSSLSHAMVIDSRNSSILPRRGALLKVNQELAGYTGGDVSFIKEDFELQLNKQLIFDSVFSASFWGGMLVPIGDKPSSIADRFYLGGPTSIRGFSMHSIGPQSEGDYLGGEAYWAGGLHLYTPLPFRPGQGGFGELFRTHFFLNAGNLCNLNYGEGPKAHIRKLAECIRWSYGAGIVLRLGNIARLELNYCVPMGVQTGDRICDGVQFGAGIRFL
Chain of UniProt Q01826 (Q01826 whole entry, looked up): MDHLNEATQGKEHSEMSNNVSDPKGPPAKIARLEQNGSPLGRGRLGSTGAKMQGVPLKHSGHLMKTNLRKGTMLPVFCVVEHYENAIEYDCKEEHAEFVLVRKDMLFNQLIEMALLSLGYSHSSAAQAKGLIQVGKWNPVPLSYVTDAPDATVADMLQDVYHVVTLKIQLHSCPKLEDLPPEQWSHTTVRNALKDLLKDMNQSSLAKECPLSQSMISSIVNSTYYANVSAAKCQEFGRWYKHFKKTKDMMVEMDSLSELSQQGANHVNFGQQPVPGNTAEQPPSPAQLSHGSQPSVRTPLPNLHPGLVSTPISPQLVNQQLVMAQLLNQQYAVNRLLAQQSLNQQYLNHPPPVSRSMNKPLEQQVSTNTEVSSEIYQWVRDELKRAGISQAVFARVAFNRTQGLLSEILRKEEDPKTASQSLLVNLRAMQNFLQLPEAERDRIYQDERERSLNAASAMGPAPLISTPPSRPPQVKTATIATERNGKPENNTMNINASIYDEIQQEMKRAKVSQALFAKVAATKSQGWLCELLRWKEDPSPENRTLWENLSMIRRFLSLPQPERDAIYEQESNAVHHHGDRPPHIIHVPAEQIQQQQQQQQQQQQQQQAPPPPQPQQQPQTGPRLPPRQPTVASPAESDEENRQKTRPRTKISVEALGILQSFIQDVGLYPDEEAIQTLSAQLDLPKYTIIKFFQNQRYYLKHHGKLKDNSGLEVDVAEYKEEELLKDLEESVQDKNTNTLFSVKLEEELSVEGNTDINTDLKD
Chain of UniProt Q96EP0 (Q96EP0 whole entry, looked up): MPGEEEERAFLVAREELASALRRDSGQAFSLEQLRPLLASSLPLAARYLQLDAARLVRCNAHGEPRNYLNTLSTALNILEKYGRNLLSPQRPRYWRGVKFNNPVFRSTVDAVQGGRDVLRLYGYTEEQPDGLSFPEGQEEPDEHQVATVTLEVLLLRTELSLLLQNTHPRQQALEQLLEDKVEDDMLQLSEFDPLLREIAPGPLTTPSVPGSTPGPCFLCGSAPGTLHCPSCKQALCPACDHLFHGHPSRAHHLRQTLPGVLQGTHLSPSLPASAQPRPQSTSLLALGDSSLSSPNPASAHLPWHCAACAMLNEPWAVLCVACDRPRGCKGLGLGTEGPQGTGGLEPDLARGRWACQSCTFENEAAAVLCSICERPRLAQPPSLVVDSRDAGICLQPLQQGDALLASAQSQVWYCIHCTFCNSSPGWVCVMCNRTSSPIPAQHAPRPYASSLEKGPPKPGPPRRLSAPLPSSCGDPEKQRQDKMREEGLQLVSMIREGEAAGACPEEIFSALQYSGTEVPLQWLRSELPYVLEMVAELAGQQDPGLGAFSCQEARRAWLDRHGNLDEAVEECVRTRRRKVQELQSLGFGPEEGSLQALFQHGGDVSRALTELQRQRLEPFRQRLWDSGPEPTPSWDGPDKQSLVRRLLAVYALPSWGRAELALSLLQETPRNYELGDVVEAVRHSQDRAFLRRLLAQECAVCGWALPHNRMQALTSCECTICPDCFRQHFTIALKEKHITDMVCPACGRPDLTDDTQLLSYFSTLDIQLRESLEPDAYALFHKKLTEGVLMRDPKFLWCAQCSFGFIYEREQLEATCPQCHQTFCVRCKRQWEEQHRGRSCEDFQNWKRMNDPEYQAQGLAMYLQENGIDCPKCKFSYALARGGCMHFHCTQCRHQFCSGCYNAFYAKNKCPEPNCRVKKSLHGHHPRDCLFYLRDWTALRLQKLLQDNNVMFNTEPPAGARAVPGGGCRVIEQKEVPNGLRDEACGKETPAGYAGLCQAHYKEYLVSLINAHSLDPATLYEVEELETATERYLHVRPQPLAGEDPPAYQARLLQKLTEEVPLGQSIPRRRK

Row | Target | probe-labelled cysteine peptide fold change
1 | SEPT5_Q99719_278_LYPWGIVEVENQAHCDFVK (UniProt Q99719) | 0.194
2 | RTN4IP1_Q8WWV3_130_DVSGVVMECGLDVK (UniProt Q8WWV3) | 0.0949
3 | RNF31_Q96EP0_473_LSAPLPSSCGDPEK (UniProt Q96EP0) | -0.208
4 | SEMA4A_Q9H3S1_547_GNPEWACASGPMSR (UniProt Q9H3S1) | -0.0882
5 | SAMM50_Q9Y512_403_THFFLNAGNLCNLNYGEGPK (UniProt Q9Y512) | 0.022
6 | RNH1_P13489_323+330_SCSFTAACCSHFSSVLAQNR (UniProt P13489) | -0.0759
7 | SETD2_Q9BYW2_836_ISSNSFMNVHLESKPVICDSR (UniProt Q9BYW2) | 0.115
8 | SCCPDH_Q8NBX0_238_WPISYCR (UniProt Q8NBX0) | -0.242
9 | RNPEP_Q9H4A4_69_CLEPEGAAELR (UniProt Q9H4A4) | 0.063
10 | SEC63_Q9UGP8_671_EQTLISMPYHVCTLK (UniProt Q9UGP8) | 0.235
11 | SNRNP200_O75643_1278_VVSDRWLSCETQLPVSFR (UniProt O75643) | -0.0123
12 | RPS6KA1_Q15418_432_ETIGVGSYSECKR (UniProt Q15418) | -1.06
13 | RNF214_Q8ND24_675_LVQPSELHPMACTHVLHK (UniProt Q8ND24) | 0.0646
14 | RPS6_P62753_12_KLNISFPATGCQK (UniProt P62753) | 0.00268
15 | RPUSD2_Q8IZ73_246_LLAENEDVVVVDKPSSIPVHPCGR (UniProt Q8IZ73) | -0.561
16 | SNRNP70_P08621_39_HHNQPYCGIAPYIR (UniProt P08621) | -0.0761

Row | Target | probe-labelled cysteine peptide fold change
17 | SFSWAP_Q12872_307_CNRLEELMK (UniProt Q12872) | -0.382
18 | RNH1_P13489_199_DSPCQLEALKLESCGVTSDNCR (UniProt P13489) | -0.339
19 | SAE1_Q9UBE0_134_VDTEDIEKKPESFFTQFDAVCLTCCSR (UniProt Q9UBE0) | -0.00481
20 | RNF20_Q5VTR2_960_CNAAFGANDFHR (UniProt Q5VTR2) | 0.279
21 | SATB1_Q01826_91_GTMLPVFCVVEHYENAIEYDCKEEHAEFVLVR (UniProt Q01826) | -0.0836
22 | SLX4_Q8IY92_318_CLDEAEK (UniProt Q8IY92) | -0.0818
23 | RPAP1_Q9BWH6_185_GPSVGEVVPNVGPPEGAVTCETPTPR (UniProt Q9BWH6) | 0.902
24 | SMC3_Q9UQE7_1134_CDPAPFYLFDEIDQALDAQHR (UniProt Q9UQE7) | 0.416
25 | SMURF2_Q9HAU4_706_LFTIHQIDACTNNLPK (UniProt Q9HAU4) | -0.159
26 | SMYD3_Q9H7B4_261+263_DQYCFECDCFR (UniProt Q9H7B4) | -0.0235
27 | SF1_Q15637_282_CGGAGHIASDCK (UniProt Q15637) | 0.0635
28 | SMYD5_Q6GMV2_136_LAATEQYHQVLCPGPSQDDPLHPLNK (UniProt Q6GMV2) | -0.0142
29 | SLC9A3R1_O14745_206_IVEVNGVCMEGK (UniProt O14745) | 0.165
30 | SART3_Q15020_182_DYICPNIWLEYGQYSVGGIGQK (UniProt Q15020) | 0.208
31 | SDCCAG8_Q86SQ7_236_CEIEESQLK (UniProt Q86SQ7) | 0.069
32 | RSBN1_Q5VWQ0_318_DEQLCR (UniProt Q5VWQ0) | -0.206

same assay, conditions: 50 µM; THP-1; incubation time: 4 h

Row | Target | probe-labelled cysteine peptide fold change
33 | SEPT5_Q99719_278_LYPWGIVEVENQAHCDFVK (UniProt Q99719) | 0.135
34 | RTN4IP1_Q8WWV3_130_DVSGVVMECGLDVK (UniProt Q8WWV3) | 0.461
35 | RNF31_Q96EP0_473_LSAPLPSSCGDPEK (UniProt Q96EP0) | 0.0977
36 | SEMA4A_Q9H3S1_547_GNPEWACASGPMSR (UniProt Q9H3S1) | -0.865
37 | SAMM50_Q9Y512_403_THFFLNAGNLCNLNYGEGPK (UniProt Q9Y512) | 0.169
38 | RNH1_P13489_323+330_SCSFTAACCSHFSSVLAQNR (UniProt P13489) | -0.562
39 | SETD2_Q9BYW2_836_ISSNSFMNVHLESKPVICDSR (UniProt Q9BYW2) | 0.0162
40 | SCCPDH_Q8NBX0_238_WPISYCR (UniProt Q8NBX0) | -1.65
41 | RNPEP_Q9H4A4_69_CLEPEGAAELR (UniProt Q9H4A4) | 0.0983
42 | SEC63_Q9UGP8_671_EQTLISMPYHVCTLK (UniProt Q9UGP8) | 0.336
43 | SNRNP200_O75643_1278_VVSDRWLSCETQLPVSFR (UniProt O75643) | -0.0331
44 | RPS6KA1_Q15418_432_ETIGVGSYSECKR (UniProt Q15418) | -2.91
45 | RNF214_Q8ND24_675_LVQPSELHPMACTHVLHK (UniProt Q8ND24) | 0.0132
46 | RPS6_P62753_12_KLNISFPATGCQK (UniProt P62753) | 1.18
47 | RPUSD2_Q8IZ73_246_LLAENEDVVVVDKPSSIPVHPCGR (UniProt Q8IZ73) | -1.57
48 | SNRNP70_P08621_39_HHNQPYCGIAPYIR (UniProt P08621) | -0.168

Row | Target | probe-labelled cysteine peptide fold change
49 | SFSWAP_Q12872_307_CNRLEELMK (UniProt Q12872) | -1.12
50 | RNH1_P13489_199_DSPCQLEALKLESCGVTSDNCR (UniProt P13489) | -1.17
51 | SAE1_Q9UBE0_134_VDTEDIEKKPESFFTQFDAVCLTCCSR (UniProt Q9UBE0) | -1.27
52 | RNF20_Q5VTR2_960_CNAAFGANDFHR (UniProt Q5VTR2) | 0.358
53 | SATB1_Q01826_91_GTMLPVFCVVEHYENAIEYDCKEEHAEFVLVR (UniProt Q01826) | -0.32
54 | SLX4_Q8IY92_318_CLDEAEK (UniProt Q8IY92) | 0.0245
55 | RPAP1_Q9BWH6_185_GPSVGEVVPNVGPPEGAVTCETPTPR (UniProt Q9BWH6) | 1.33
56 | SMC3_Q9UQE7_1134_CDPAPFYLFDEIDQALDAQHR (UniProt Q9UQE7) | 0.52
57 | SMURF2_Q9HAU4_706_LFTIHQIDACTNNLPK (UniProt Q9HAU4) | -0.59
58 | SMYD3_Q9H7B4_261+263_DQYCFECDCFR (UniProt Q9H7B4) | -0.599
59 | SF1_Q15637_282_CGGAGHIASDCK (UniProt Q15637) | -0.0325
60 | SMYD5_Q6GMV2_136_LAATEQYHQVLCPGPSQDDPLHPLNK (UniProt Q6GMV2) | -0.404
61 | SLC9A3R1_O14745_206_IVEVNGVCMEGK (UniProt O14745) | -0.0744
62 | SART3_Q15020_182_DYICPNIWLEYGQYSVGGIGQK (UniProt Q15020) | 0.164
63 | SDCCAG8_Q86SQ7_236_CEIEESQLK (UniProt Q86SQ7) | -0.322
64 | RSBN1_Q5VWQ0_318_DEQLCR (UniProt Q5VWQ0) | -0.556
